Assay outcomes from PubChem.
HepG2 viability: qHTS for Inhibitors of TGF-b: Cytotox Counterscreen. HepG2 CAGA-GFP viability, ATP luminescence, 18 h. Potency, µM (doses to about 46.1 µM), inactives show top-dose activity change, negative = cytotoxicity, hits mostly cytotoxic. 410,000 tested, 0.76% active. AID 588856, 2011
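CellTiter-Glo luminescence gave cytotoxicity after 18 hours at 37 degrees C. The cells were HepG2 CAGA-GFP in 1% FBS DMEM, stimulated with 500 pg/mL TGF-beta after compound addition. %Activity was normalised to no-cell wells (complete cell-killing) and DMSO (no toxicity), and curves were fitted and classified.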
KB-3-1 cytotox: qHTS assay for MDR1-selective chemotherapeutics: Primary screen using the parental adenocarcinoma cell KB-3-1. AID 1347075, 2019. Potency, µM (doses to about 46.1 µM), hits mostly cytotoxic. KB-3-1 viability, CellTiter-Glo ATP luminescence, 72 h. 400,000 tested, 1.4% active; note: % is set by controls: 0 for no effect and ±100 for the full control effect; nearly all actives have a fitted effect of over 60% in size
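Cytotoxicity measured as CellTiter-Glo luminescence after 72 h at 37 C. Compound titrations were pinned onto drug-naive KB-3-1 parental adenocarcinoma cells grown in DMEM with 10% FBS, and normalized data fitted to concentration-response curves.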
KB-V1 MDR tox: qHTS assay for MDR1-selective chemotherapeutics: Primary screen using the drug-selected MDR subline cells KB-V1; KB-V1 MDR cells viability, CellTiter-Glo, 72 h; Potency, µM (doses to about 46.1 µM), actives largely listed as cytotoxic; 400,000 tested, 3.4% active; note: % is set by controls: 0 for no effect and ±100 for the full control effect; nearly all actives have a fitted effect of over 60% in size
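Luminescent ATP read-out (CellTiter-Glo, 10 min) measures survival of drug-selected KB-V1 MDR cells after 72 h, 37 degrees C compound exposure. Medium: phenol-red-free DMEM, 10% FBS. Values from fitted concentration-response curves.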
TGFb SMAD3 inh: qHTS for Inhibitors of TGF-b | 410,000 tested, 1.2% active | HepG2 CAGA-GFP TGF-b/SMAD3 reporter, GFP fluorescence, 18 h; TGF-beta stimulated, 500 pg/mL final | Potency, µM (highest dose often 46.1 µM), inactives show top-dose activity, negative = inhibition, actives largely listed as inhibitors; note: % is set by controls: 0 for no effect and ±100 for the full control effect; nearly all actives have a fitted effect of over 65% in size
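HEPG2 CAGA-GFP reporter cells (1000/well, DMEM with 1% FBS) received compounds, then recombinant TGF-beta at 500 pg/mL final for 18 hours at 37 degrees C. Per-cell GFP summed per well was normalised to unstimulated and stimulated DMSO controls before curve fitting.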
S2 tox: Viability Counterscreen for Primary qHTS for Inhibitors of ATXN expression | Potency, µM (series often up to 56.7 µM), actives largely listed as cytotoxic | S2 cells (HEK-293 line with an ATXN2-luciferase reporter) viability, CellTiter-Fluor protease fluorescence, 24 h | 400,000 tested, 0.49% active; note: nearly all actives have a fitted effect of over 40% in size
ATXN2 expr inh: Primary qHTS for Inhibitors of ATXN expression; HEK-293 ATXN2-luciferase reporter, luminescence, 24 h; Potency, µM (titrated, usually from 57 µM), inactives show top-dose activity change, negative = inhibition, hits mostly inhibitors; 360,000 tested, 0.72% active; note: % is set by controls: 0 for no effect and ±100 for the full control effect; nearly all actives have a fitted effect of over 55% in size
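ATXN2-luciferase reporter cells (luciferase flanked by upstream and downstream ATXN2 gene portions) were treated 24 h at 37 °C with compounds at up to 57 uM. SteadyGlo luminescence gave expression; GF-AFC fluorescence gave viability.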
Active calls of the source: *; i = inactive; u = inconclusive; x = not tested or not shown. Compounds with a hit are over-represented: about 5.9% of the library has one in this group of screens. Calls come from the whole dose curve; as a rule, active = well fitted curve in the direction sought with a large enough effect; inconclusive = small, poorly fitted or top-dose-only effect, or another doubt; inactive = no such curve, though single readings can be large; an effect the other way counts as inactive or inconclusive. Potency is the fitted concentration of half-maximal effect.

SMILES | HepG2 viability | KB-3-1 cytotox | KB-V1 MDR tox | TGFb SMAD3 inh | S2 tox | ATXN2 expr inh
O=S(=O)(Nc1cccc(-n2cnnn2)c1)c1cc(Br)ccc1Br | -20% | i | 5.8µM* | 0% | i | -16%
S=C(Nc1ccc2nsnc2c1)N1CCCCCC1 | 12% | i | i | 2% | i | 35%
CC(=O)c1ccc(N2CCN(C(=S)Nc3cccc(Cl)c3)CC2)cc1 | -11% | i | 23µM* | -31% | i | -8%
CCOCCCNC(=O)C(c1ccc(Cl)cc1)N(Cc1ccc2c(c1)OCO2)C(=O)c1ccc(NC(C)=O)cc1 (stereo not given) | -19% | i | i | -9% | i | 1%
COc1cc(/C=C(\C#N)c2nc3ccc(C)cc3[nH]2)c([N+](=O)[O-])cc1OC | -13% | i | i | 26% | i | -3%
O=C(c1ccco1)N(CCC(c1ccccc1)c1ccco1)Cc1ccco1 (stereo not given) | -19% | i | 13µM* | -21% | u | 10%
CCOC(=O)C1C(=O)NC(SC)=C(C#N)C1c1ccccc1F (stereo not given) | -5% | i | 15µM* | -4% | i | 0%
COc1cc(Cl)c(C)cc1NC(=O)c1nn(C)c2c1CSc1ccccc1-2 | -1% | x | x | -14% | x | x
CC(C)Sc1nc(N2CCOCC2)c2c(c1C#N)CC(C)(C)SC2 | 13% | u | 6.5µM* | u | i | 4%
CCn1cc([N+](=O)[O-])c(C(=O)N2N=C(c3ccc(OC)cc3OC)CC2c2ccccc2O)n1 (stereo not given) | -25% | i | u | u | i | -5%
C[N+]1(CC(=O)c2ccc(I)cc2)CCOCC1 | 3% | i | i | -3% | x | x
Cc1ccc(N2CC(NC(=O)CCc3ccccc3)CC2=O)cc1 (stereo not given) | -1% | x | x | 8% | x | x
COc1cccc(NC(=O)COC(=O)c2c3c(nc4ccccc24)CCC(C)C3)c1 (stereo not given) | -55% | u | 2.9µM* | u | u | u
COc1ccccc1C1(O)CCN(C(=O)c2cccs2)CC1 | -7% | i | 21µM* | 4% | i | 4%
CCCCNCCOCCOc1ccc(C)cc1Br | -45% | i | 16µM* | 8% | i | -8%
C=CCC[C@@H](Cc1ccc(F)cc1)C(=O)OC[C@@H](NC(=O)[C@@H](CC=C)CC(=O)N[C@@H](CO)Cc1ccccc1)C(C)(C)C | -1% | u | u | u | 22µM* | u
O=C(NC1CCCCC1)c1ccc([N+](=O)[O-])o1 | -18% | u | u | u | i | 9%
N=c1c2c(-c3ccccc3)c(-c3ccccc3)n(Cc3ccco3)c2ncn1Cc1ccccc1 | -23% | i | i | -5% | i | -24%
O=C(Nc1cccnc1)c1cc(-c2cccc(Br)c2)nc2ccccc12 | -12% | i | 10µM* | u | u | -20%
Cc1nnc(OCc2nc3ccccc3n2C)c2ccccc12 | -7% | u | 9.2µM* | -1% | i | 22%
Cc1ccc(CNc2ncnc3c2cnn3-c2ccc(Cl)cc2)cc1 | -10% | i | i | 0% | x | x
O=C(NCCN1CCOCC1)c1cc(-c2cccs2)on1 | -16% | i | 16µM* | -18% | i | 2%
COC(=O)Nc1nc2ccc(SC(C)C)cc2[nH]1 | -11% | 1.5µM* | 1µM* | u | u | 10%
Cn1c(=O)c2cc(NC(=S)NC3CC3)ccc2n1Cc1cccc(C(F)(F)F)c1 | 5% | i | i | 46% | i | 0%
Cc1ccc(-c2nc3ncccc3o2)cc1NC(=O)c1ccccc1Br | -7% | x | x | -2% | x | x
